High-throughput results (PubChem BioAssay)
This is a sample that favours compounds with a hit; in the whole collection about 19% have one here.
IL-1B inflam inh = blocks inflammasome-driven IL-1 beta release | THP-1 LPS/ATP IL-1B secretion, AlphaLISA, 16 h; stronger effect = lower value | activity change, % at 57.5 µM | hit rate 4.7% among 360,000 | AID 743279; in the data active = activity change below about -50%; inconclusive = mostly about -30% to -49%
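THP-1 cells pretreated 1 hr with compounds (up to 57.5 uM final), then stimulated with LPS (250 ng/mL final) plus ATP (1.25 mM final); secreted IL-1B measured by AlphaLISA after 16 hr, decreased signal indicating inhibition.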
TDP1 cell noCPT = qHTS for Inhibitors of human tyrosyl-DNA phosphodiesterase 1 (TDP1): qHTS in cells in absence of CPT. AID 686978, 2013. DT40 Tdp1-/- hTDP1 cells, no CPT, ATP luminescence, 48 h. Potency, µM (top dose mostly 46.2 µM), actives largely listed as inhibitors. hit rate 15% among 420,000; also: nearly all actives have a fitted effect of over 55% in size
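Chicken DT40 Tdp1-/- cells complemented with human TDP1, screened without camptothecin (DMSO vehicle only), 400 cells/well. Compounds pin-transferred, cells incubated at 37 °C for at least 48 hr. Growth read as ATP-dependent luminescence (CellTiter-Glo, 30 min at RT).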
HT1080 IDH1KD tx = HT-1080 IDH1 knockdown cell toxicity (counter line); HT-1080 IDH1 knockdown viability, ATP luminescence, 48 h; Potency, µM (titrated, usually from 46.1 µM), usual class: cytotoxic; hit rate 2% among 360,000; AID 686971
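Viability of IDH1-knockdown HT-1080 fibrosarcoma cells was assessed by CellTiter-Glo after 48 h at 37 °C with titrated compound; concentration-effect curves were classified by fit quality and response size.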
ELG1 repair inh = blocks ELG1-dependent DNA repair in HEK293T cells; AID 504467; Potency, µM (top dose mostly 46.1 µM), hits mostly inhibitors; HEK293T ELG1-luciferase reporter, luminescence, 16 h; DNA damage induced by 5-fluorouridine; hit rate 2.3% among 330,000; also: nearly all actives have a fitted effect of over 55% in size
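Quantitative HTS, concentration-response format. 2,000 cells/well co-treated with 5-fluorouridine and compound, 16 hr in 5% CO2 at 37 °C; ONE-Glo luminescence read after 30 min.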
HT1080-NT tox = kills 2HG-producing HT-1080-NT fibrosarcoma cells; HT-1080-NT fibrosarcoma viability, CellTiter-Glo ATP luminescence, 48 h; Potency, µM (highest dose often 46.1 µM), hits mostly cytotoxic; hit rate 1.6% among 360,000;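 also: NT is the 2HG producing partner of a matched IDH1 knockdown line; nearly all actives have a fitted effect of over 55% in size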
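Toxicity toward the 2HG-producing NT line was scored as %Activity, normalised to DMSO and no-cell wells, from CellTiter-Glo luminescence after 48 hours' treatment.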
DT40 TDP1 CPT = growth inhibition of DT40 Tdp1-/-;hTDP1 cells with camptothecin (screen for TDP1 inhibitors). hit rate 12% among 420,000. Potency, µM (series often up to 46.2 µM), most hits filed as inhibitors. chicken DT40 Tdp1-/-;hTDP1 cells + 20 nM CPT, ATP luminescence, 48 h. AID 686979; also: nearly all actives have a fitted effect of over 55% in size
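Chicken DT40 Tdp1-/- cells complemented with human TDP1, 400 cells/well, exposed to compounds plus 20 nM camptothecin for at least 48 h at 37 C; viability read as ATP content by CellTiter-Glo luminescence.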
Hits are given with their value; i = inactive; ? = inconclusive; nt = no result given; [ ] = remark or other dose. Unless noted, calls follow the shape of the dose curve; as a rule, active = well fitted curve in the direction sought with a large enough effect; inconclusive = small, poorly fitted or top-dose-only effect, or another doubt; inactive = no such curve, though single readings can be large; an effect the other way counts as inactive or inconclusive.

SMILES	IL-1B inflam inh	TDP1 cell noCPT	HT1080 IDH1KD tx	ELG1 repair inh	HT1080-NT tox	DT40 TDP1 CPT
c1cncc(CNc2ncncc2-c2cccnc2)c1	nt	i	nt	nt	nt	i
Cc1csc2c(N3CCN(C(=O)Nc4ccc(Cl)c(Cl)c4)CC3)ncnc12	-78	21µM	?	18µM	i	?
COc1ccc(S(=O)(=O)N2CCCC(C(=O)Nc3cccnc3)C2)cc1Cl (stereo not given)	i	15µM	?	23µM	i	16µM
COc1cc(C(=O)NCCC(=O)N2CCC3(CC2)NCCc2[nH]cnc23)cc(OC)c1OC	i	i	i	i	i	i
O=C(Nc1cc(Cl)ccc1Cl)c1cc(S(=O)(=O)NCCc2ccccc2)ccc1F	nt	16.4µM	nt	nt	nt	?
O=C(c1ccc(F)cc1)N1CCN(c2cc(N3CCCCC3)c(F)cc2[N+](=O)[O-])CC1	-83	?	?	i	i[9.24 µM]	?
CCn1c2ccccc2c2cc(NC(=O)CN(C)CC(=O)Nc3ccc(N4CCOCC4)cc3)ccc21	?	23µM	26µM	?	i	?
COc1ccc(NS(=O)(=O)c2ccc(-c3cnc(C4CC4)o3)cc2)cc1OC	i	1.6µM	15µM	1.8µM	15µM	2.1µM
COc1cc(/C=C2/C(=N)N3C=CSC3=NC2=O)ccc1OCCOc1ccc(NC(C)=O)cc1	i	i	i	i	i	i
C=C(C)CCC1(C)NC(=O)N(c2ccccc2)N1 (stereo not given)	nt	i	15µM	?	9.2µM	i
CO/N=C/C=C1/N(C)c2ccccc2C1(C)C	i	i	i	i	i	?
CCOc1cccc(/C=N/NC(=O)c2cccnc2)c1O	i	?	5.17µM	?	?	?
Cc1cccc(OCC(=O)Nc2ccc3c(c2)nc(CCN2CCC(C)CC2)n3C)c1	-64	?	i	i	i	?
CCOC(=O)c1c(C)[nH]c(C)c1S(=O)(=O)N(C)CC(=O)N1CCN(c2ccccc2OC)CC1	nt	?	nt	nt	nt	18.4µM
O=c1cc(-c2ccccc2Cl)oc2c(NS(=O)(=O)c3ccccc3C(F)(F)F)ccc(O)c12	i	i	i	?	?	i
O=C(CSc1cccs1)Nc1ccc(Cl)cc1	i	i	i	?	i	i
COc1cc(Cl)c(C)cc1NC(=O)COc1ccc(C)nc1[N+](=O)[O-]	i	?	i	?	i	?
C#Cc1ccc(CN2CCN(Cc3ccsc3)C(CCO)C2)cc1 (stereo not given)	i	?	i	i	i	i
O=[N+]([O-])c1ccc(/C=C/c2nc3ccc([N+](=O)[O-])cc3[nH]2)cc1	i	4.1µM	i	i	i	5.8µM
Cc1[nH]n(-c2ccccc2)c(=O)c1/C=N/O	i	i	?	i	?	i
CC(C)NS(=O)(=O)c1ccc(CCC(=O)Nc2ccc3c(c2)OCO3)cc1	i	i	i[9.24 µM]	i	i	i
COc1ccc(CNC(=O)C(C)n2ccc3cc(S(=O)(=O)N4CCCC4)ccc32)cc1OC (stereo not given)	nt	0.58µM	nt	nt	nt	0.29µM
O=C(NCCc1ccc(S(=O)(=O)N2CCCC2)cc1)c1cccs1	i	i	i	i	i	i
CCc1nc2ccc(C(=O)NCCOc3ccc(OC)cc3)cn2c1N(CC)CCN(C)C	i	i	i	nt	i	i
CCOc1ccccc1NC(=O)CCCc1ccc(OC)c(C)c1	i	?	?	i	i	?
SMILES	IL-1B inflam inh	TDP1 cell noCPT	HT1080 IDH1KD tx	ELG1 repair inh	HT1080-NT tox	DT40 TDP1 CPT
COc1ccc(S(=O)(=O)N2CCc3ccccc32)cc1C(=O)Nc1ccc(NC(C)=O)cc1	i	?	i	i	?	?
CCN(CC)c1cc(C)c2cc(NC(=O)c3cccc(F)c3)ccc2n1	nt	23µM	nt	nt	nt	?
O=S(=O)(c1ccc(Cl)cc1)N1CCN(c2nc(-c3cccs3)nc3ccccc23)CC1	i	?	i	i	i	i
COc1ccccc1NS(=O)(=O)c1cccc(C(=O)N/N=C/c2ccc([N+](=O)[O-])o2)c1	-92	2.9µM	?	?	?	3.7µM
O=C(NCC(c1cccnc1)N1CCc2ccccc21)c1cccc(F)c1 (stereo not given)	nt	20.6µM	nt	nt	nt	14.6µM
COc1ccccc1Cn1c(CNS(=O)(=O)c2ccc(C(C)C)cc2)nc2cccnc21	nt	23µM	nt	nt	nt	?
O=C(CN1CCC(C(=O)c2ccc(F)cc2)CC1)Nc1ccccc1Cl	i	12µM	i	i	i	i
Cc1ccc(CN(C)C(=O)c2ccc3c(c2)NC(=O)CS3)o1	i	i	i	i	i	?
COc1cc2c(cc1OC)C(C)=NCC2	i	i	i	i	i	16.4µM
O=C(Nc1cc(Sc2ccccn2)cc([N+](=O)[O-])c1)c1ccc([N+](=O)[O-])cc1	-76	2.1µM	?	?	?	?
O=C(N/N=C/c1cccc(OC(=O)c2ccco2)c1)c1ccc(F)cc1	i	i	i	?	i	i
O=[N+]([O-])c1ccccc1S(=O)(=O)Nc1ccc(-c2ccc3nncn3n2)cc1	i	?	i	i	?	i
[O-][n+]1cccc2c(Br)cc(Br)c(O)c21	-62	?	i	?	i	?
O=C(C1CCC(Cn2c(=S)[nH]c3ccccc3c2=O)CC1)N1CCN(c2ccccc2)CC1 (stereo not given)	i	?	i	nt	i	?
CC1CN(S(=O)(=O)c2cccc(C(=O)OCC(=O)N3CCCCCC3)c2)CC(C)O1 (stereo not given)	i	i	i	i	i	i
CC(C)(C)NC(=O)C(c1ccc(-c2ccccc2)cc1)N(C[C@H]1CC[C@@H]([C@@H]2CC[C@H](CO)O2)O1)C(=O)c1ccc(-c2ccccc2)cc1 (stereo not given in full)	-54.7	14.6µM	?	23.1µM	i	?
Cc1c(C(=O)OCCOc2ccccc2)[nH]c2c1C(=O)CC(c1ccccc1)C2 (stereo not given)	nt	0.15µM	nt	nt	nt	0.23µM
CCc1ccc(NC(=O)CCCc2nnc3n(CC(C)C)c(=O)c4sccc4n23)cc1	nt	23µM	nt	nt	nt	21µM
Clc1nssc1=Nc1nncs1	-72.8	7.31µM	i	i	i	5.8µM
O=C(N/N=C/C(Cl)=C/c1ccccc1)c1ccccn1	-57.3	?	i	?	i	?
O=C(O)CNc1nc(-c2ccccc2)nc2c1oc1ccccc12	i	i	i	i	i	i
O=C(Nc1cccc(Cl)c1N1CCOCC1)c1ccc(Br)o1	i	10.3µM	i	?	i	10.3µM
Cn1c(=O)c2c(nc(CN3CCN(Cc4ccccc4)CC3)n2Cc2ccc(F)cc2)n(C)c1=O	i	?	i	?	i	?
Cn1ccnc1C(O)c1cccc(OCc2ccccc2)c1 (stereo not given)	i	i	i	i	i	i
